PubChem BioAssay (NCATS)
Results filed as inconclusive are left out. Activity calls are given as the source filed them. Calls come from the whole dose curve; as a rule, active = well fitted cell-killing curve with a large enough effect; inconclusive = small, poorly fitted or top-dose-only effect, or effect the other way; inactive = no such curve, though single readings can be large or run the other way.

Tests used:
[1] = Quantitative High-Throughput drug screen in 47 multiple myeloma cell lines against the NCATS MIPE library collection: XG6_PLB cell viability assay (AID 1919865); note: nearly all actives have a fitted effect of over 40% in size
In short: (§1)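 Viability after 48 h drug exposure was measured as ATP-dependent luminescence. Cells, 500 per well, sat at 37 °C under 5% CO2; DMSO wells set 100%, media-only wells 0%.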

[2] = Quantitative High-Throughput drug screen in 47 multiple myeloma cell lines against the NCATS MIPE library collection: XG1_PLB cell viability assay (AID 1919866); note: nearly all actives have a fitted effect of over 35% in size
In short: as §1

[3] = Quantitative High-Throughput drug screen in 47 multiple myeloma cell lines against the NCATS MIPE library collection: VP6_DJ cell viability assay (AID 1919867); note: nearly all actives have a fitted effect of over 40% in size
In short: as §1

[4] = Quantitative High-Throughput drug screen in 47 multiple myeloma cell lines against the NCATS MIPE library collection: UTMC2_PLB cell viability assay (AID 1919868); details: CellTiter-Glo ATP luminescence, 48 h; viability (% of DMSO control): at 45.8 µM (top of the series) unless noted; note: nearly all actives have a fitted effect of over 55% in size
In short: as §1

[5] = Quantitative High-Throughput drug screen in 47 multiple myeloma cell lines against the NCATS MIPE library collection: PE2_PLB cell viability assay (AID 1919869); note: nearly all actives have a fitted effect of over 35% in size
In short: as §1

[6] = Quantitative High-Throughput drug screen in 47 multiple myeloma cell lines against the NCATS MIPE library collection: PCM6_Riken cell viability assay (AID 1919870); note: nearly all actives have a fitted effect of over 30% in size
In short: as §1

[7] = Quantitative High-Throughput drug screen in 47 multiple myeloma cell lines against the NCATS MIPE library collection: RPMI8226_ATCC cell viability assay (AID 1919871); note: nearly all actives have a fitted effect of over 30% in size
In short: as §1

[8] = Quantitative High-Throughput drug screen in 47 multiple myeloma cell lines against the NCATS MIPE library collection: OPM2_DSMZ cell viability assay (AID 1919872); note: nearly all actives have a fitted effect of over 30% in size
In short: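 CellTiter-Glo luminescence (ATP) after 48 h compound exposure, 37C/5% CO2; 500 cells/well; MIPE 4.0 approved/investigational drugs pinned in; DMSO = 100%, media only = 0% viability.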

[9] = Quantitative High-Throughput drug screen in 47 multiple myeloma cell lines against the NCATS MIPE library collection: KMS11_JCRBsus cell viability assay (AID 1919873); note: nearly all actives have a fitted effect of over 50% in size
In short: as §1

[10] = Quantitative High-Throughput drug screen in 47 multiple myeloma cell lines against the NCATS MIPE library collection: KMS28BM_JCRB cell viability assay (AID 1919874); note: nearly all actives have a fitted effect of over 35% in size
In short: as §1

Measured: Potency
Potency is the fitted concentration of half-maximal effect.

CCC[C@H](NC(=O)C(C#N)=Cc1cccc(Br)n1)c1ccccc1
active: [1] 2350 nM | [2] 1660 nM | [3] 2090 nM | [4] 2090 nM | [5] 2090 nM | [6] 1050 nM | [7] 2960 nM | [8] 5260 nM | [9] 2960 nM | [10] 2640 nM

O=C(C=Cc1cccc(S(=O)(=O)Nc2ccccc2)c1)NO
active: [1] 4810 nM | [2] 2410 nM | [3] 855 nM | [4] 1080 nM | [5] 3820 nM | [6] 2410 nM | [7] 3400 nM | [8] 3820 nM | [9] 1210 nM | [10] 1360 nM

Cc1cc(N2CCOCC2)cc2[nH]c(-c3c(NC[C@@H](O)c4cccc(Cl)c4)cc[nH]c3=O)nc12
active: [1] 83.3 nM | [2] 187 nM | [3] 148 nM | [4] 66.2 nM | [5] 148 nM | [6] 332 nM | [7] 469 nM | [8] 3720 nM

CCn1cc(-c2ccnc3[nH]c(-c4cccc(CN(C)C)c4)cc23)c(-c2ccc(NC(=O)N(C)C)cc2)n1
active: [1] 935 nM | [2] 1180 nM | [3] 1480 nM | [4] 743 nM | [5] 11800 nM | [6] 9350 nM | [7] 14800 nM | [8] 11800 nM | [9] 833 nM | [10] 6620 nM

CNC(=O)c1nn(C)c2c1C(C)(C)Cc1cnc(Nc3ccc(N4CCN(C)CC4)cc3)nc1-2
active: [1] 2960 nM | [2] 2640 nM | [3] 743 nM | [4] 8330 nM | [5] 2640 nM | [6] 2090 nM | [7] 1480 nM | [8] 13200 nM | [9] 1050 nM | [10] 2960 nM

Cc1ccc(C(=O)Nc2ccc(CN3CCN(C)CC3)c(C(F)(F)F)c2)cc1C#Cc1cnc2cccnn12
active: [1] 662 nM | [2] 1320 nM | [3] 1320 nM | [4] 590 nM | [5] 935 nM | [6] 1180 nM | [7] 11800 nM | [8] 5260 nM | [9] 1480 nM | [10] 7430 nM

COc1ccc(OC)c(-c2nnc3ccc(-c4ccc(OC)c(O[C@@H]5CCOC5)c4)nn23)c1
active: [1] 8330 nM | [2] 7430 nM | [3] 6620 nM | [4] 9350 nM | [5] 8330 nM | [6] 7430 nM | [7] 18700 nM | [8] 23500 nM | [9] 6620 nM | [10] 7430 nM

Nc1ccc(C(=O)c2cc3c(ccc4ccccc43)[nH]2)cc1
active: [1] 662 nM | [2] 662 nM | [3] 3720 nM | [4] 9350 nM | [5] 2960 nM | [8] 6620 nM | [9] 743 nM | [10] 935 nM

C=CC(=O)Nc1cccc(Oc2nc(Nc3ccc(N4CCN(C)CC4)cc3)ncc2Cl)c1
active: [1] 1180 nM | [2] 13200 nM | [3] 5900 nM | [4] 6620 nM | [5] 5900 nM | [6] 16600 nM | [7] 14800 nM | [8] 11800 nM | [10] 14800 nM

CNc1nccc(-c2cccnc2Oc2cc(C(=O)Nc3cccc(C(F)(F)F)c3)ccc2C)n1
active: [1] 2350 nM | [2] 2350 nM | [3] 5260 nM | [4] 14800 nM | [5] 6620 nM | [6] 4180 nM | [9] 18700 nM | [10] 23500 nM

CC1(C)OC2=C(C(=O)c3ccccc3C2=O)[C@H](NCc2ccccc2)[C@H]1O
active: [1] 935 nM | [2] 1480 nM | [3] 3320 nM | [5] 3320 nM | [6] 2350 nM | [7] 8330 nM | [8] 8330 nM | [9] 3720 nM | [10] 2960 nM

C=CC(=O)Nc1cc2c(Nc3ccc(F)c(Cl)c3)ncnc2cc1OCCCN1CCOCC1
active: [1] 1660 nM | [2] 2640 nM | [3] 1180 nM | [5] 1870 nM | [6] 1480 nM | [7] 20900 nM | [8] 20900 nM | [9] 9350 nM | [10] 5260 nM

Cc1cc(C(=O)N2CCN(c3cccc(Cl)c3)CC2)n(-c2ccccc2)n1
active: [1] 118 nM | [2] 93.5 nM | [3] 1320 nM | [5] 3720 nM | [6] 9350 nM | [7] 5900 nM | [8] 5900 nM | [9] 148 nM | [10] 132 nM

CC[C@@H]1C(=O)N(C)c2cnc(Nc3ccc(C(=O)NC4CCC(N5CCN(CC6CC6)CC5)CC4)cc3OC)nc2N1C(C)C (some centres undefined)
active: [1] 209 nM | [2] 18.7 nM | [3] 1660 nM | [5] 8330 nM | [6] 1870 nM | [7] 8330 nM | [8] 118 nM | [9] 29.6 nM | [10] 37.2 nM
